Screening results (PubChem BioAssay)
Tgondii IFNg: T. gondii growth inhibition with IFN-gamma, primary screen, cell-based. Toxoplasma gondii growth in IFN-gamma-treated host cells; stronger effect = lower value. activity change, negative = inhibition, % (no concentration beside the values). 3.8% of 69,000 active; in the data active = activity change below about -70%, passing the limit was not always enough;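 note: host cells are HeLa cells infected with Toxoplasma gondii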
Large screens that a line does not name were inactive; ! = repeats disagree. This is one part of a sample in which hits are shown more often than they occur.

Cc1ccc(N2CCC3(CC2)CN(C(=O)c2cccnc2)CCO3)nn1	none
CC(=O)N1CCC(C(=O)NCc2ccccc2)(N(C(=O)c2ccc(Br)cc2)c2ccc(C)cc2)CC1	none
CN1CC2(CCCN(Cc3cn[nH]c3-c3ccc(F)cc3)CC2)OC1=O (stereo not given)	none
CCCCCc1nc(N)c(C#N)c(-c2ccco2)c1CCCC	Tgondii IFNg -91
O=C(NC1CCSC1=O)c1sc2ccccc2c1Cl (stereo not given)	none
Cc1ccc2c(c1)c(CNC(C)CCn1cccn1)nn2C (stereo not given)	none
CCc1[nH]c2c(CNC(=O)CCn3cnnn3)cc(F)cc2c1C	none
O=C1NC(=O)[C@@H]2CN(Cc3cc4n(n3)CCCNC4)C[C@H]12	none
Cc1ccc2[nH]c3c(c2c1)CN(C)CC3	none
Cc1cc2nnc(-c3ccc(C(F)(F)F)cc3)n2[nH]1	none
CCOc1ccc(NC(=O)C(=O)NCCc2sc(-c3ccc(F)cc3)nc2C)cc1	none
CN(C)S(=O)(=O)c1ccc2c(c1)cc(C(=O)NCCCN1CCCC1)n2Cc1ccccc1	Tgondii IFNg -96
C/C=C/c1ccc(C2[C@H]3CNC[C@@H]2N3C(=O)NC2CCCCC2)cc1 (stereo not given in full)	Tgondii IFNg -76.2!
CN1CCN(c2cc(C(=O)NCCS(=O)(=O)c3ccc(F)cc3)ccn2)CC1	none
CCn1c(=O)c(C(=O)Nc2nccc(C)n2)c(O)c2ccccc21	none
N#Cc1ccc(N2CCC3(CC2)CC(Oc2cccnc2)CO3)cc1 (stereo not given)	none
COc1cc(CNC(=O)C2(C)CCN(C(=O)c3ccc(Br)cc3)CC2)cc(OC)c1	none
COc1ccc(C)cc1NC(=O)c1nc(Nc2ccc(C)cc2)c2ccccc2n1	none
CC(C)n1cnc2c(-c3cnn(C)c3)nc(C3CCN(C(=O)c4cccnc4)CC3)cc21	none
N#Cc1ccc(N2CCC3(CC2)CC(c2cccnc2)CO3)cc1 (stereo not given)	none
CCC1=NC2(CCN(C(=O)C(CC)N3Cc4ccccc4C3=O)CC2)C(=O)N1 (stereo not given)	none
NCC(=O)N1C[C@H](NC(=O)c2ccccc2)C[C@H]1C(=O)O	none
O=C(Cn1ncc2c(N3CCCCCC3)ncnc21)Nc1ccc(F)cc1	none
O=C(c1cnc(Nc2ccccc2)nc1)N1CCCn2cncc2C1	none
COc1cccc(CC(=O)N2CCC3(CC2)Nc2ccc(Cl)cc2-n2cccc23)c1	none
CN1CC2(CCN(C(=O)c3ccc4c(c3)OCO4)CC2)OCC1=O	none
O=C(N/N=C/c1ccc([N+](=O)[O-])o1)c1ccc(O)cc1	Tgondii IFNg -81!
Cc1c(C(=O)Nc2ccc(N3CCC(N4CCOCC4)CC3)c(C#N)c2)cnn1-c1ccc(Cl)cc1	Tgondii IFNg -83.9
C#C[C@]1(O)CC[C@H]2[C@@H]3CCc4cc(O)ccc4[C@H]3CC[C@@]21C	Tgondii IFNg -78.9!
Cc1cc(Cc2cccc(F)c2)cc(C2CCN(C(=O)c3n[nH]c4c3CCCCC4)CC2)n1	Tgondii IFNg -111
CC12CCC3c4ccc(O)cc4CCC3C1CCC2=O (stereo not given)	none
CCOc1ccc(-c2nc(CNS(=O)(=O)c3ccc(F)cc3)c(C)o2)cc1	none
CC1(C(=O)NCc2ccc(F)cc2F)CCN(C(=O)c2ccc(F)cc2)CC1	none
COc1ccc(-c2c(C)nn3c(C4CCN(Cc5ccccc5)C4)ccnc23)cc1OC (stereo not given)	none
O=S(=O)(Nc1ncccn1)c1ccc(C(F)(F)F)cc1Cl	none
O=C(c1cccnc1)N1CCc2c([nH]c3ccccc23)C1c1ccc(Cl)cc1 (stereo not given)	Tgondii IFNg -113.6
CN1CCN(C(=O)c2ccc(CC3CCCNC3)cc2)CC1 (stereo not given)	none
COCCN1CCO[C@@H]2CN(Cc3cnn(C)c3)C[C@@H]21	none
CO[C@H]1COC[C@@H]1n1cnc(-c2ccccc2)c1-c1ccc2occc2c1	Tgondii IFNg -78
Cc1cc(C)c2cc(C(=O)NCCSCc3c(F)cccc3Cl)[nH]c2c1	none
O=C(Nc1ccc(Cl)cc1)OC1CN(C(c2ccccc2)c2ccccc2)C1	none
CC(=O)Nc1ccc(S(=O)(=O)Nc2cncc(C(=O)Nc3cccc(C)c3C)c2)cc1	none
CCn1cc(C(=O)N2CCC(c3cc4c(C)cccc4cn3)CC2)c(C)n1	none
Cn1nc(C(F)(F)F)c(Cl)c1C(=O)N1CCCC1Cn1cccn1 (stereo not given)	none
CS(=O)(=O)N1CCO[C@H]2CCN(C(=O)C3CC=CC3)C[C@H]21	none
CC(C)CCN1C[C@H]2[C@H](C(=O)Nc3ccccc3)CCS(=O)(=O)[C@H]2C1	Tgondii IFNg -94
O=C(Cn1c(=O)cc(C(=O)N2CCCCC2)c2ccccc21)NCCc1ccccc1	none
O=C(NCc1cccc(C(F)(F)F)c1)c1cn2c(n1)CCCC2	none
COc1cccc(OC(C)C(=O)NCc2cccc(-c3nn(C)cc3-c3ccncc3)c2)c1 (stereo not given)	Tgondii IFNg -114
CCC(C)NCCOCCOc1ccc(Cl)c2ccccc12 (stereo not given)	Tgondii IFNg -94
CCCN(Cc1ccc(OC)cc1)C(=O)c1cnc(OC)nc1	none
COc1cc(C(=O)N2CCC3(CC2)Nc2ccccc2-n2cccc23)cc(OC)c1OC	none
COc1c(F)cc(C2CC(=O)Nc3c2c(C(C)C)nn3C)cc1Cl (stereo not given)	none
C=C1SC(=Nc2cccc(OC)c2)N(C(=O)C(c2ccccc2)C2CCCC2)C1(C)C (stereo not given)	Tgondii IFNg -90
CC12CCC3c4ccc(O)cc4CCC3C1C[C@H](O)[C@@H]2O (stereo not given in full)	none
COCCN1CCc2ncc(CNC(=O)CC3CC3)n2CC1	none
OCC1(O)CCCN(Cc2ccccc2-c2ccccc2)CC1 (stereo not given)	none
FC(F)(F)c1ccc(-c2noc(/C=C/c3ccccc3)n2)cc1	none
Cc1cnccc1-c1cn(C)nc1-c1cccc(CNC(=O)Cc2cccnc2)c1	none
Cc1cccc(C(=O)NCCc2sc(-c3ccccc3)nc2C)c1	none
c1cnc(OC2COC3(CCN(c4ncccn4)C3)C2)nc1 (stereo not given)	none
CC(=O)NCCc1csc(C2CCCN(C(=O)Cc3ccccc3C)C2)n1 (stereo not given)	none
Cc1cc(Cl)ccc1NC(=O)Cn1ncc2c(N3CCCCCC3)ncnc21	none
OC1=C(O)c2nc3cc(C(F)(F)F)ccc3nc21	none
CCCc1nc(C)cc(N2CC(c3cccnc3)C2)n1	none
CCC(C)NC(=O)CN1C(=O)CCc2cc(S(=O)(=O)N3CCC(C)CC3)ccc21 (stereo not given)	none
COc1cccc(Cl)c1-c1cccc(-n2cnnc2)c1	none
CC(=O)OC1CCC2C3CCc4cc(O)ccc4C3CCC12C (stereo not given)	none
O=C(COc1ccccc1)N1CCC2(CC1)Nc1cc(F)ccc1-n1cccc12	none
COCC(=O)N1C[C@H](C)[C@@H](OC)CN(C)C(=O)c2ccc(NC(=O)Nc3cccc(F)c3)cc2OC[C@@H]1C	none
CC(C(=O)Nc1ccccn1)N1CCc2[nH]nc(-c3ccc(F)c(F)c3)c2C1 (stereo not given)	none
CC(SC(=O)c1cccs1)C(=O)NCC(=O)O (stereo not given)	none
